# In PubChem BioAssay AID2585 (National Center for Advancing Translational Sciences (NCATS), 2010):
# This is one part of the list. Inconclusive results are not listed. Active and inactive are the calls of the source. The call rests on the fitted dose curve; in most records, active means well fitted inhibition curve with a large enough effect; inconclusive means small, poorly fitted or top-dose-only effect; inactive means no such curve, though single readings can be large or run the other way.
# Biological target: RecQ-like DNA helicase BLM (Homo sapiens) (UniProt P54132)
# Sequence (P54132 whole entry, looked up): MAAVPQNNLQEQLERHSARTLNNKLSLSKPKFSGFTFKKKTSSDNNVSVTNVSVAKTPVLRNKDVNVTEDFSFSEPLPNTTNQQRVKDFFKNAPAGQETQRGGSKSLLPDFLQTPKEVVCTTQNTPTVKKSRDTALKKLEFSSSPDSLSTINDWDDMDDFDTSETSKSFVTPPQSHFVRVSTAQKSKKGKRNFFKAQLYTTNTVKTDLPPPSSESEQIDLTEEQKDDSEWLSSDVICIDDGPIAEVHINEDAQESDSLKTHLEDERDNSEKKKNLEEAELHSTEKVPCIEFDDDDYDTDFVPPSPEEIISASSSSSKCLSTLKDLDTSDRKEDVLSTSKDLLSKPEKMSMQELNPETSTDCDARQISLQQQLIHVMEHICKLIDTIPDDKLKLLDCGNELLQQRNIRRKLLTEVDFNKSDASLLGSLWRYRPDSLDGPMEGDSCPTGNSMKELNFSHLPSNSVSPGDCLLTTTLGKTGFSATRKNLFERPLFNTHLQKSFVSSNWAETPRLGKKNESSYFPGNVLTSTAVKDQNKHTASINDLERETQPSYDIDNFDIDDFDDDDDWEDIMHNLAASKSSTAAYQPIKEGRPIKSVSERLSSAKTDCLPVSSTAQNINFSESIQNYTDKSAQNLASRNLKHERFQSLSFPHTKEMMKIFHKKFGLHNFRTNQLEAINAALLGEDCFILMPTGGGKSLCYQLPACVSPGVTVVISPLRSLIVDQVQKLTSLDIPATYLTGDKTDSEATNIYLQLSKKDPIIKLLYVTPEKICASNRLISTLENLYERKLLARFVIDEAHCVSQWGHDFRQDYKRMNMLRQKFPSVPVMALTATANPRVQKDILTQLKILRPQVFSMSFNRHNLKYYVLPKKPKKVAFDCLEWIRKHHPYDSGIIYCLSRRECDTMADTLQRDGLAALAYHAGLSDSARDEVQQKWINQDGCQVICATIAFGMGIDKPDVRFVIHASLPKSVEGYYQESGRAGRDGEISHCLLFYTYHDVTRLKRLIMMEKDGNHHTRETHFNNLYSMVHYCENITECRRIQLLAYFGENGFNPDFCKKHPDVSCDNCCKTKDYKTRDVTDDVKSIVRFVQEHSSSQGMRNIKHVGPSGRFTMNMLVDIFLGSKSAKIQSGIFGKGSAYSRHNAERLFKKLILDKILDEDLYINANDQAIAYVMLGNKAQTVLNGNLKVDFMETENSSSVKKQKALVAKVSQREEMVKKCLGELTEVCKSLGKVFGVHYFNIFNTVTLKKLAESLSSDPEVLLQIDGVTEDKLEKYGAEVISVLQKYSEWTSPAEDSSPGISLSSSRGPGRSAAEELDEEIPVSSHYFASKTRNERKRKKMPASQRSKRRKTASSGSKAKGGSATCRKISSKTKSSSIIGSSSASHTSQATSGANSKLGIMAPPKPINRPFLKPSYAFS
# Assay: qHTS Confirmation Assay for Inhibitors of Bloom's syndrome helicase (BLM); further: nearly all actives have a fitted effect of over 45% in size
# Conditions: BLM DNA unwinding, fluorescence quenching, biochemical
# Description: Survival of cells and the faithful propagation of the genome depend on elaborate mechanisms of detecting and repairing DNA damage. Treatment of advanced cancer relies on radiation therapy or chemotherapy, which kill cancer cells by causing extensive DNA damage. It is often found, that cancer cells develop resistance to therapy through enhanced activity of DNA repair functions; this has led to an increased interest in developing drugs that interfere with DNA repair, which could sensitize cancer cells to conventional therapy. This validation qHTS assay pertains to human BLM, which is important in resolving abnormal DNA structures formed during replication or homologous recombination. Shutting down the expression of BLM leads to chromosomal instability and higher radiation sensitivity in cultured cells. The validation assay was a fluorescence quenching based kinetic qHTS for BLM Helicase DNA unwinding. The activity was measured as ATP-dependent separation of a 20-bp DNA duplex extended by 30-nt single-stranded tails (forked duplex). The forked DNA substrate was tagged with rhodamine fluorophore (carboxytetramethyl rhodamine, TAMRA) and BHQ-2 (Black Hole Quencher 2) dark quencher. Strand separation results in an increase in the fluorescence of TAMRA (excitation 525 nm, emission 598 nm). […]
# Potency means the concentration at half of the fitted maximal effect.
structure (smiles),measurement,value
O=C(O)c1cc[c]([Sb](=[O])([OH])[OH])cc1[N+](=O)[O-],Potency,8.57 µM (active)
